The list is not random: actives were taken first. Their share in the collection is about 3.1%.
ARNT TACC3 PPI = disruptors of human ARNT/TACC3 interaction. Q9Y6A5. AlphaScreen His-ARNT PAS-B/GST-TACC3 binding, luminescence; TACC3 fragment carries E629A point mutation. actives 0.66% (n = 390,000). inhibition, % at 9.99 µM. AID 623870;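 active = mean inhibition of replicates at least 50% and at least half of replicates each reaching 50%; inconclusive = half or more replicates reach 50% but mean below 50%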
HIF activator = HIF pathway transcriptional activation; U2OS HRE-luciferase reporter, luminescence; normalized: DMSO 0%, desferrioxamine 100%; activation, % at 7.5 µM (by protocol); actives 0.32% (n = 300,000); AID 1910;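 active = mean activation of at least 10% of the iron chelator positive control signal, with at least half of replicates also reaching 10%; inconclusive = mean and replicate majority disagree about reaching 10%; inactive = mean and most replicates under 10%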
HSP90 refold inh = blocks HSP90-mediated luciferase refolding in reticulocyte lysate | inhibition, % at 5.6 µM | actives 0.91% (n = 290,000) | Rabbit reticulocyte lysate, luciferase refolding luminescence, 3 h;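 active = inhibition above the screen-wide mean plus 3 SD, computed separately per campaign, cut at about 16% in these data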;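 note: inhibitors lower the luminescence because luciferase stays unfolded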
HSF-1 act = increases HSF-1 driven luciferase reporter signal. NIH3T3-HGL HSF-1 luciferase reporter, MG132, 8 h; 100% = twice DMSO control signal. activation, % at 9 µM. actives 1.7% (n = 300,000). AID 504408;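 active = mean replicate activation of at least 50% with a set share of replicates each reaching 50%; inconclusive = only one of those two conditions met; inactive = mean below 50% and too few replicates reaching it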
HSF1 inhib = HSF1 inhibition | NIH3T3-HGL HSE-luciferase, MG132-induced, luminescence 8 h; stronger effect = lower value | actives 0.77% (n = 300,000) | activity change, negative = inhibition, % at 7.5 µM (by protocol);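 active = more than half of replicate wells show activity change below -50%, luminescence cut by over half; inconclusive = some wells, but at most half, below -50%; inactive = no replicate well below -50%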;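 note: luciferase reports HSF-1 transcriptional activity via heat shock element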
HSP90 inh confirm = confirmation of HSP90 inhibitors | shares compounds with HSP90 refold inh | rabbit reticulocyte lysate, luciferase refolding luminescence, 3 h | inhibition, % at 5.9 µM | actives 64% (n = 2,300) | AID 1846; in the data active = inhibition above about 18%
luciferase ctr = counter-screen for HSP90 inhibitors: inhibitors of firefly luciferase | shares compounds with HSP90 refold inh | purified native firefly luciferase, luminescence | inhibition, % at 5.9 µM | actives 48% (n = 2,300) | AID 1847;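 active = inhibition above the mean inhibition of all tested sample wells plus 3 SD, cut at about 10% in these data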
Target sequence (P08659 whole entry, looked up): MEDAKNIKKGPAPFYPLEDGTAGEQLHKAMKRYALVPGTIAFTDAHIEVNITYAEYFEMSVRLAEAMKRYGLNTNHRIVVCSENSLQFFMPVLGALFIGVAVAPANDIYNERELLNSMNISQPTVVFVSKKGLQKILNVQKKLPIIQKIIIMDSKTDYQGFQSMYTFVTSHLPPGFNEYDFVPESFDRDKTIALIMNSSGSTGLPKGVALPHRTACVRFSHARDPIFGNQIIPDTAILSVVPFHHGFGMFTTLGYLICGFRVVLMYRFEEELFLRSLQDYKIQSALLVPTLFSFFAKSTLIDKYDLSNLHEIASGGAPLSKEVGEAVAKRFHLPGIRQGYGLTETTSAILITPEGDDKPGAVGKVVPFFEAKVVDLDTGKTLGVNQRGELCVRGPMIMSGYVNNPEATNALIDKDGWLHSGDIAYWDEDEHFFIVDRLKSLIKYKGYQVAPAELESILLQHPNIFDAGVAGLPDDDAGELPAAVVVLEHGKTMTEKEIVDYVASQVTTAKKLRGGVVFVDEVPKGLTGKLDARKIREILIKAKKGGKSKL
Of the large screens only hits and unclear results are named; the others gave an inactive call (follow-up assays come after a bar, where shown).

COc1ccccc1NC(=O)N1C[C@@H]2[C@H](c3ccccc31)[C@H](CO)N2C(=O)C1CC1	none (no result: HIF activator, HSP90 refold inh, HSF-1 act, HSF1 inhib)
CCc1nnc(N/N=C/c2ccccc2Cl)n1N	HSP90 refold inh 71.9, HSF-1 act 72.5 | HSP90 inh confirm inactive | luciferase ctr inactive
Cc1nc(NC(=O)c2ccc(F)cc2)sc1C(=O)Nc1ccc2c(c1)CCC2	HSP90 refold inh 39.0 (no result: HIF activator) | HSP90 inh confirm 45.7 | luciferase ctr inactive
Cc1ccccc1NC(=S)Nc1cccc2cnccc12	HSP90 refold inh 73 | HSP90 inh confirm inactive | luciferase ctr inactive
COc1ccc(O)c(C(=O)CC(=O)c2ccc(F)cc2)c1	HSP90 refold inh 21 (no result: ARNT TACC3 PPI) | HSP90 inh confirm 21 | luciferase ctr inactive
COCCn1c(C)cc(C2=NNC(=Nc3ccccc3)SC2)c1C	HSP90 refold inh 50.9 | HSP90 inh confirm 38.7 | luciferase ctr 32.9
Nc1nc(-c2ccc(NC(=O)c3ccco3)cc2)cs1	HSP90 refold inh 28 | HSP90 inh confirm 51 | luciferase ctr 46
COc1ccc(NC(=O)OC(CN2CCCCC2)C(F)(F)F)cc1 (stereo not drawn)	HSP90 refold inh 18.1 | HSP90 inh confirm inactive | luciferase ctr inactive
Cc1nnc(N/N=C/c2cc([N+](=O)[O-])c(N3CCC(C)CC3)cc2N2CCC(C)CC2)n1N	HSP90 refold inh 76 | HSP90 inh confirm inactive | luciferase ctr inactive
NCC[C@H]1CC[C@@H](NS(=O)(=O)Cc2ccccc2)[C@@H](CO)O1	none (no result: HIF activator, HSP90 refold inh, HSF-1 act, HSF1 inhib)
CC(=O)CSc1nnc(-c2ccc3c(c2)OCO3)o1	HSP90 refold inh 17.9 | HSP90 inh confirm 37.1 | luciferase ctr inactive
C[C@@H]1CN([C@@H](C)CO)S(=O)(=O)c2ccc(-c3cccnc3)cc2O[C@@H]1CN(C)C(=O)CC1CC1	none (no result: HIF activator, HSP90 refold inh, HSF-1 act, HSF1 inhib)
CC1(C)CC(=O)C/C(=N/Nc2nc3ccccc3s2)C1	HSP90 refold inh 22.3 (no result: ARNT TACC3 PPI) | HSP90 inh confirm inactive | luciferase ctr inactive
Cc1ccc(Nc2nc(N)c3ccccc3n2)cc1C	HSP90 refold inh 26 | HSP90 inh confirm 53 | luciferase ctr 37
Cc1ccccc1C(=O)Nc1ccc2c(c1)OCCO2	HSP90 refold inh 43.4 | HSP90 inh confirm 45.0 | luciferase ctr 34.0
Nc1nc(-c2ccco2)c(-c2ccco2)s1	HSP90 refold inh 20.4 | HSP90 inh confirm inactive | luciferase ctr inactive
Cc1cc(C)nc(N(C#N)CN2C(=O)c3ccccc3C2=O)n1	none
COc1ccc2oc(C(=O)N3CCc4ccccc43)c(C)c2c1	HSP90 refold inh 22.7, HSF1 inhib inconclusive | HSP90 inh confirm 59.1 | luciferase ctr 46.5
CCNC(=O)Nc1ccc2c(c1)C(=O)N(C)[C@H]1CC[C@@H](CC(=O)NCc3ccc(F)cc3)O[C@H]1CO2	none (no result: HIF activator, HSP90 refold inh, HSF-1 act, HSF1 inhib)
CCOC(=O)c1c(C)oc2c1c(C=NCC1CCCO1)c(O)c1ccccc12 (stereo not drawn)	HSP90 refold inh 19 | HSP90 inh confirm inactive | luciferase ctr inactive
C[C@@H]1CN([C@H](C)CO)C(=O)c2cc(NS(=O)(=O)c3cccs3)ccc2O[C@H]1CN(C)Cc1ccc(C(F)(F)F)cc1	none (no result: HIF activator, HSP90 refold inh, HSF-1 act, HSF1 inhib)
CO[C@H]1CN(C)C(=O)c2ccc(NC(=O)c3ccccc3F)cc2OC[C@@H](C)NC[C@@H]1C	none (no result: HIF activator, HSP90 refold inh, HSF-1 act, HSF1 inhib)
CSc1nnc([C@H](Cc2c[nH]c3ccccc23)NC(=O)OC(C)(C)C)o1	none
COC(=O)c1sc(-c2ccc(Cl)cc2)cc1N	none
CN(C)c1ccc(/C=N/NC(=O)C(O)(c2ccccc2)c2ccccc2)o1	none
C[C@H](O)C#Cc1ccc2c(c1)O[C@@H](CN(C)CC1CCOCC1)[C@@H](C)CN([C@@H](C)CO)S2(=O)=O	none (no result: HIF activator, HSP90 refold inh, HSF-1 act, HSF1 inhib)
C[C@H](CO)N1C[C@H](C)[C@@H](CN(C)S(=O)(=O)c2ccc(F)cc2)OCCCC[C@H](C)Oc2ccc(NC(=O)Nc3ccccc3)cc2C1=O	none (no result: HIF activator, HSP90 refold inh, HSF-1 act, HSF1 inhib)
O=C(N[C@H]1CC[C@@H](CCNS(=O)(=O)c2ccc(Cl)cc2)O[C@@H]1CO)c1cccnc1	none (no result: HIF activator, HSP90 refold inh, HSF-1 act, HSF1 inhib)
CCCN(C)C[C@@H]1Oc2cc(C#Cc3ccc(F)cc3)ccc2S(=O)(=O)N([C@@H](C)CO)C[C@@H]1C	none (no result: HIF activator, HSP90 refold inh, HSF-1 act, HSF1 inhib)
N/C(=N\OC(=O)c1cccc(F)c1)c1ccccn1	HSP90 refold inh 31 | HSP90 inh confirm 16 | luciferase ctr 68
O=C1/C(=C/Nc2ccc3c(c2)OCO3)CCc2ccccc21	HSP90 refold inh 38 (no result: ARNT TACC3 PPI) | HSP90 inh confirm 86 | luciferase ctr 72
CC=Cc1ccc2n(c1=O)C[C@@H]1[C@@H](CO)[C@H](C(=O)N(C)C)N(C(=O)CC3CC3)[C@H]21 (mixture of isomers)	none (no result: HIF activator, HSP90 refold inh, HSF-1 act, HSF1 inhib)

Screening results (PubChem BioAssay)
